Here are results for 61 compounds from PubChem BioAssay AID1321 (The Scripps Research Institute Molecular Screening Center, 2008).

In all, about 220,000 compounds went through this assay and about 2,600 (1.2%) were called active. This excerpt belongs to a sample that is enriched for actives. Values without a mark were called inactive.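 Rule for the calls: active = activation above the mean of all tested compounds plus 3 SD, set per screening run (cut at about 8.8% in these data); inactive = the rest.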

The test deals with Wee1-like protein kinase (Homo sapiens) (UniProt P30291). As to the kind of experiment: compounds stabilizing Wee1-luciferase fusion – cell-based, HeLa, Wee1K328M-luciferase, luminescence, primary screen (AID 1321).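 Note: cells exposed to compound for 20 h before luminescence read; 0% = DMSO alone and 100% = MG132 at 30 µM.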 To be noted: HeLa Luc-Wee1K328M stability, at 5 µM, stronger effect = higher value, 100% = proteasome inhibitor MG132 effect.
As for `C/C=C/c1ccc(OCC(O)CN2CCCCCCC2)c(OC)c1` (stereo unspecified), the reporter increase is -0.18%.

Take `O=C(NC(=O)c1ccccc1N1CCCCC1)Nc1ccc(Br)cc1`: the reporter increase is -1.56%.

As for `CCCC(=O)N(CCc1ccccc1)Cc1nc2ccccc2c(=O)[nH]1`, the reporter increase is -2.77%.

Turning to `CCN(CC)CCNCC(=O)Nc1ccc(Oc2ccccc2)cc1`, the reporter increase is 2.79%.

On to `Nc1c(C(=O)NCc2ccccc2)sc2nc3c(cc12)C(=O)CCC3`, for which the reporter increase was 2.8%.

With `COc1ccc(C(=O)N/N=C(\C)CC(=O)Nc2ccc(Cl)cn2)cc1`, the reporter increase is 0.12%.

`COc1cc(OC)cc(/C(N)=N/O)c1`: the reporter increase was 5.93%.

With `O=C(NCCN1CCOCC1)c1c(F)c(F)c(F)c(F)c1F`, the reporter increase was -1.64%.

Regarding `CC(C)CNC(=O)CC(NCC(C)C)C(=O)O` (stereo unspecified), the reporter increase is -0.85%.

As for `Cc1cc(=O)[nH]c(SCC(=O)N2c3ccccc3CC2C)n1` (stereo unspecified), the reporter increase was -2.08%.

As to `COc1cccc(N(CC(=O)Nc2cccc(N(C)S(C)(=O)=O)c2)S(C)(=O)=O)c1`, the reporter increase was -1.32%.

On to `S=C(NNC(=S)NC1CC2C=CC1C2)NC1CC2C=CC1C2` (stereo unspecified), for which the reporter increase was -1.36%.

`CCCCCC(=O)Nc1ccc2oc(-c3ccncc3)nc2c1`: the reporter increase was -0.09%.

For `COc1cc2[nH]c(=S)n(Cc3ccc(C)o3)c(=O)c2cc1OC`, the reporter increase is 3.12%.

Consider `O=[N+]([O-])C(=c1ccc2c(c1)N1C3=C(CCCC3)CC3CCCCC31N=2)[N+](=O)[O-]` (stereo unspecified), for which the reporter increase is -2.36%.

As for `Cc1ccc(NC(=S)Nc2ncccc2C)c(C)c1`, the reporter increase was 11.8% (active).

As to `COc1ccc(-c2csc(Nc3ccccn3)n2)cc1`, the reporter increase is 0.98%.

Regarding `O=C(NC1C2CC3CC(C2)CC1C3)c1ccc(N2CCNCC2)c([N+](=O)[O-])c1` (stereo unspecified), the reporter increase is -0.74%.

Consider `N#C/C(=C\c1ccc(-c2cccc([N+](=O)[O-])c2)o1)C(=O)NCCN1CCOCC1`, for which the reporter increase is 9.19% (active).

Take `CC(=O)Cn1ncc(N2CCOCC2)c(Br)c1=O`: the reporter increase was 1.92%.

Consider `CN(C)C(=O)c1nc2ccc(Cl)cn2c1CNCc1cccc(OC(F)(F)F)c1`, for which the reporter increase was 0.21%.

For the compound `O=C(CNCCC1=CCCCC1)Nc1ccccc1N1CCCCCC1`, the reporter increase is -2.9%.

`Cc1cccc(/C(N)=N/OC(=O)c2ccccc2Cl)c1`: the reporter increase was 11.3% (active).

On to `COc1ccc(Nc2cc(Cl)ccc2C(=O)O)cn1`, for which the reporter increase was 2.84%.

Consider `O=C(Cc1cc(=O)[nH][nH]1)N/N=C/c1ccccc1[N+](=O)[O-]`, for which the reporter increase is -4.24%.

In the case of `Cc1nnc(SCC(=O)N2c3ccccc3C(C)(c3ccc(Cl)cc3)CC2(C)C)s1` (stereo unspecified), the reporter increase is 11.3% (active).

For `Cc1ccc(S(=O)(=O)/N=C(/Nc2ccc3[nH]c(=O)[nH]c3c2)c2ccccc2)cc1`, the reporter increase was -1.22%.

Regarding `CCOC(=O)N1CCN(c2c(NCCN3CCN(c4ccccc4F)CC3)c(=O)c2=O)CC1`, the reporter increase is -1.76%.

For the compound `CCCNC(=O)NCc1ccc(N2CCCC2=O)cc1`, the reporter increase was 10.3% (active).

Consider `O=C(N/N=C/c1cccc([N+](=O)[O-])c1)c1ccncc1`, for which the reporter increase is 2.44%.

Take `COc1cc2[nH]c(=S)n(Cc3ccc(F)cc3)c(=O)c2cc1OC`: the reporter increase is 12.6% (active).

`CC(C)CCNC(=O)C1CCC(CNc2c(N3CCC(C)CC3)c(=O)c2=O)CC1` (stereo unspecified): the reporter increase was -0.83%.

`CC(=O)OCCOCn1cnn2c(=O)c(Br)c(C)nc12`: the reporter increase was 5.31%.

With `Cn1c(=O)n(C)c2cc(NS(=O)(=O)c3ccc(F)cc3)ccc21`, the reporter increase is 12.5% (active).

Take `O=C(c1cc(COc2c(F)cccc2F)on1)N1CCSCC1`: the reporter increase is -0.41%.

Consider `CC(=O)NCC(O)c1ccc([N+](=O)[O-])cc1` (stereo unspecified), for which the reporter increase is -2.38%.

In the case of `Brc1ccc(-c2noc(-c3ccccc3)n2)o1`, the reporter increase was 0.13%.

Consider `CCCc1nc(-c2cc3cc(C)ccc3[nH]c2=O)no1`, for which the reporter increase was -2.96%.

As for `O=C(NN1C(=O)C2C(C1=O)C1C=CC2C12CC2)c1ccccc1Cl` (stereo unspecified), the reporter increase was 1.5%.

Take `CC1(c2ccccc2)CC(C)(C)N(C(=O)c2cc([N+](=O)[O-])cc([N+](=O)[O-])c2)c2ccccc21` (stereo unspecified): the reporter increase was -3.96%.

Turning to `CCOC(=O)C(=O)C1C(=O)Nc2ccccc21` (stereo unspecified), the reporter increase is -1.16%.

On to `Fc1ccc(Nc2nnns2)cc1`, for which the reporter increase was -1.03%.

Take `Cc1ccc(-c2nc3ccccc3[nH]c2=O)cc1`: the reporter increase is 9.13% (active).

As for `COc1ccc(-c2[nH]ncc2CN(C)Cc2cc(C)[nH]n2)c(F)c1`, the reporter increase was -2.83%.

Take `CNC(=S)NNC(=O)c1oc2nc(-c3ccccc3)cc(-c3ccco3)c2c1N`: the reporter increase is -0.32%.

For the compound `COc1ccc(-c2ccc(CNCCCN3CCOCC3)o2)cc1Cl`, the reporter increase was 8.92% (active).

As to `O=C(NCc1csc(-c2cccs2)n1)C1CC1`, the reporter increase was -1.28%.

As to `S=c1[nH]nc(-c2cccs2)n1/N=C/c1cn(-c2ccccc2)nc1-c1ccc(Cl)cc1`, the reporter increase is -0.32%.

`Cc1ccc(NC(=O)CSCC(=O)NC2CCCCC2)cc1`: the reporter increase was 0.26%.

For the compound `CN(C)CCCN(Cc1cc2cc3c(cc2[nH]c1=O)OCCO3)C(=O)NC1CCCCC1`, the reporter increase was -1.12%.

`CN1C(=O)/C(=C/C=C2\SCCN2C)OC1=S`: the reporter increase was 9.67% (active).

`Cn1ncc(Br)c1C(=O)NCc1cccs1`: the reporter increase was 20.9% (active).

In the case of `O=C(Cc1ccccc1)Nc1cccc(C(=O)N/N=C/c2ccco2)c1`, the reporter increase is -1.22%.

For the compound `COc1ccccc1-n1c(-c2cc(-c3ccco3)[nH]n2)n[nH]c1=S`, the reporter increase was 2.11%.

With `CC(C)c1ccc(Nc2ncccc2C#N)cc1`, the reporter increase was 19.9% (active).

As for `O=S(=O)(Cc1noc(-c2ccc(OC(F)(F)F)cc2)n1)c1ccc(F)cc1`, the reporter increase is 4.61%.

`O=C(COC(=O)c1ccc(NS(=O)(=O)c2cccs2)cc1O)Nc1ccc(F)cc1`: the reporter increase was -0.64%.

For the compound `CC(=O)N1CCC(N(C(=O)Nc2ccc(Cl)cc2)C(C)C)CC1`, the reporter increase is -1.37%.

Turning to `O=C(Cc1nc2ccccc2[nH]c1=O)c1ccc(Cl)cc1`, the reporter increase is 3.48%.

As for `CC(=O)Nc1cccc([N+](=O)[O-])c1`, the reporter increase was 1.71%.

As for `Cc1ccc(NNC(=O)c2c(F)cccc2Cl)cc1Cl`, the reporter increase was 0.76%.
